Measured values reported in PubChem BioAssay (NCATS).
Results filed as inconclusive are left out. The source made the active and inactive calls. Calls come from the whole dose curve; as a rule, active = well fitted curve in the direction sought with a large enough effect; inconclusive = small, poorly fitted or top-dose-only effect, or another doubt; inactive = no such curve, though single readings can be large; an effect the other way counts as inactive or inconclusive.

How the values were obtained:
[1] = tested on: HaCat; test: Cytotoxic Profiling of Annotated Libraries Using Quantitative High-Throughput Screening (AID 1296008); details: Five cell lines viability, CellTiter-Glo ATP luminescence, 48-72 h; max response: hits give low values; note: nearly all actives have a fitted effect of over 60% in size; for max response: % is set by controls: 0 for no effect and ±100 for the full control effect
Procedure, shortened: (§1)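 Compounds were pin-transferred onto cells and incubated 48 or 72 hr at 37 degree Celsius, 95% humidity. CellTiter-Glo was added, plates sat 10 min at room temperature, then ATP-coupled luminescence was imaged as the viability read-out.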

[2] = tested on: KB-3-1; test: as above; details: Five cell lines viability, CellTiter-Glo ATP luminescence, 48-72 h; max response: hits give low values
Procedure, shortened: as §1

[3] = tested on: NIH3T3; test: as above; details: Five cell lines viability, CellTiter-Glo ATP luminescence, 48-72 h; max response: hits give low values
Procedure, shortened: as §1

[4] = tested on: HACAT; test: qHTS assay to identify novel small-molecules to repurpose for Merkel cell carcinoma treatment (AID 1296009); details: MCC and control cell lines, CellTiter-Glo viability, 72 h; series mostly up to 44.8 µM; note: nearly all actives have a fitted effect of over 60% in size
Procedure, shortened: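 qHTS format: cells treated with library compounds in DMSO across 8 (NPC) or 11 (MIPE) concentrations. Readout after 72 hr at 37 degree celsius was CellTiter-Glo luminescence.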

[5] = tested on: C33A; test: Primary qHTS to identify gynecologic anti-cancer compounds using libraries of approved drugs and bioactive compounds (AID 1345084); details: Gynecologic cancer cell panel viability, ATPlite luminescence, 48 h; series mostly up to 57.5 µM; note: % is set by controls: 0 for no effect and ±100 for the full control effect; nearly all actives have a fitted effect of over 55% in size
Procedure, shortened: (§2)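 48 h compound exposure at 37 C, 5% CO2; five-point qHTS. ATPlite luminescence readout of cell ATP.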

[6] = tested on: CASKI; test: as above; details: Gynecologic cancer cell panel viability, ATPlite luminescence, 48 h; series mostly up to 57.5 µM
Procedure, shortened: as §2

[7] = tested on: Es-2; test: as above; details: Gynecologic cancer cell panel viability, ATPlite luminescence, 48 h; series mostly up to 57.5 µM
Procedure, shortened: as §2

[8] = tested on: HeLa; test: as above; details: Gynecologic cancer cell panel viability, ATPlite luminescence, 48 h; series mostly up to 57.5 µM
Procedure, shortened: as §2

[9] = tested on: Hek293T; test: as above; details: Gynecologic cancer cell panel viability, ATPlite luminescence, 48 h, control line for the selectivity index; series mostly up to 57.5 µM
Procedure, shortened: as §2

[10] = tested on: JEG-3; test: as above; details: Gynecologic cancer cell panel viability, ATPlite luminescence, 48 h; series mostly up to 57.5 µM
Procedure, shortened: as §2

[11] = tested on: OV90; test: as above; details: Gynecologic cancer cell panel viability, ATPlite luminescence, 48 h; series mostly up to 57.5 µM
Procedure, shortened: as §2

[12] = tested on: CAOV3; test: as above; details: Gynecologic cancer cell panel viability, ATPlite luminescence, 48 h; series mostly up to 57.5 µM
Procedure, shortened: as §2

CC(C)=CCC/C(C)=C/CO[C@@H]1O[C@H](CO)[C@@H](O)[C@H](O)[C@H]1O
inactive: outcome [1] | outcome [2] | max response [3] -9.17% | Potency [4] | Potency [5] | Potency [6] | Potency [7] | Potency [8] | Potency [9] | Potency [10] | Potency [11]

COc1c2c(c(C)c3c1C(=O)OC3)OC1(C)CC(O)C34OC(OC)(CC(OC(C)=O)C3(C)C1C2)OC4(C)C (configuration not stated)
inactive: outcome [1] | max response [2] 1.81% | max response [3] -0.676% | Potency [4] | Potency [5] | Potency [6] | Potency [7] | Potency [8] | Potency [9] | Potency [10] | Potency [11]

O=C1NC(Cc2c[nH]c3ccccc23)C(=O)NC1Cc1cnc[nH]1 (configuration not stated)
inactive: outcome [1] | outcome [2] | max response [3] 3.67% | Potency [4] | Potency [5] | Potency [6] | Potency [7] | Potency [8] | Potency [9] | Potency [10] | Potency [11]

CN(C)C(=O)NC1CCC(CCN2CCN(c3cccc(Cl)c3Cl)CC2)CC1 (configuration not stated)
inactive: outcome [1] | max response [2] -7.32% | max response [3] -6.34% | outcome [4] inactive [at 9.27 µM] | activity change, negative = cytotoxicity [5] 1.34% [at 11.6 µM] | activity change, negative = cytotoxicity [6] 13.5% [at 11.6 µM] | activity change, negative = cytotoxicity [7] 5.23% [at 11.6 µM] | activity change, negative = cytotoxicity [8] -0.835% [at 11.6 µM] | activity change, negative = cytotoxicity [9] 12% [at 11.6 µM] | activity change, negative = cytotoxicity [10] 8.74% [at 11.6 µM] | activity change, negative = cytotoxicity [11] 0.264% [at 11.6 µM]

O=C(O)CCCCCC[C@H]1C(=O)NC(=O)N1CC[C@@H](O)C1CCCCC1
inactive: outcome [1] | outcome [2] | max response [3] -5.35% | Potency [4] | Potency [5] | Potency [6] | Potency [7] | Potency [8] | Potency [9] | Potency [10] | Potency [11]

Cc1ccc(C)c(OCCn2cc(C(=O)O)c3ccccc32)c1
inactive: outcome [1] | max response [2] 3.13% | max response [3] 4.52% | Potency [4] | Potency [5] | Potency [6] | Potency [7] | Potency [8] | Potency [9] | Potency [10] | Potency [11]

C[C@@]12CC[C@@H]3[C@@](CC[C@H]4[C@@]3(C)CCC[C@@]4(C)C(=O)O)(CC1=O)C2
inactive: outcome [1] | max response [2] 1.35% | max response [3] -5.17% | Potency [4] | Potency [5] | Potency [6] | Potency [7] | Potency [8] | Potency [9] | Potency [10] | Potency [11]

C/C=C/c1ccc2c(c1)[C@@H](C)[C@H](c1ccc(O)cc1)O2
inactive: outcome [1] | max response [2] -2.15% | max response [3] 3.14% | Potency [4] | Potency [5] | Potency [6] | Potency [7] | Potency [8] | Potency [9] | Potency [10] | Potency [11]

CC(C)(O)C1CCC(C)(C2CCC3(C)C4CCC5C(C)(C(=O)OC6OC(CO)C(O)C(O)C6O)C(O)CC(O)C56CC46CCC23C)O1 (configuration not stated)
inactive: outcome [1] | max response [2] -9.11% | max response [3] -1.85% | Potency [4] | Potency [5] | Potency [6] | Potency [7] | Potency [8] | Potency [9] | Potency [10] | Potency [11]

COC(=O)C1=CO[C@@H](O[C@@H]2O[C@H](CO)[C@@H](O)[C@H](O)[C@H]2O)C2C1C(=O)C[C@H]2C (some centres not stated)
inactive: outcome [1] | outcome [2] | max response [3] 2.63% | Potency [4] | Potency [5] | Potency [6] | Potency [7] | Potency [8] | Potency [9] | Potency [10] | Potency [11]

Cc1cc(OCc2nc(-c3ccccc3Cl)cs2)ccc1OCC(=O)O
inactive: outcome [1] | outcome [2] | max response [3] 4.72% | Potency [4] | Potency [5] | Potency [6] | Potency [7] | Potency [8] | Potency [9] | Potency [10] | Potency [11]

COc1cc(OC)cc(C(=O)Nc2ccc(Cl)c(-c3nc4ccc(N(C)C)cc4[nH]3)c2)c1
inactive: outcome [1] | max response [2] 2.52% | max response [3] -0.734% | Potency [4] | Potency [5] | Potency [12] | Potency [6] | Potency [7] | Potency [8] | Potency [10]

C[C@@H]1O[C@@H](O[C@H]2[C@@H]3C=CO[C@@H](O[C@@H]4O[C@H](CO)[C@@H](O)[C@H](O)[C@H]4O)[C@@H]3[C@@]3(CO)O[C@@H]23)[C@H](OC(=O)/C=C/c2ccccc2)[C@H](O)[C@H]1O
inactive: outcome [1] | outcome [2] | max response [3] -1.15% | Potency [4] | Potency [5] | Potency [6] | Potency [7] | Potency [8] | Potency [9] | Potency [10] | Potency [11]
